# Screens deposited in PubChem BioAssay by National Center for Advancing Translational Sciences (NCATS).
# TDP1 cell noCPT: qHTS for Inhibitors of human tyrosyl-DNA phosphodiesterase 1 (TDP1): qHTS in cells in absence of CPT; DT40 Tdp1-/- hTDP1 cells, no CPT, ATP luminescence, 48 h; Potency, µM (doses to about 46.2 µM), for inactives: at the highest dose activity change, negative = growth inhibition, usual class: inhibitors; 15% of 420,000 active; AID 686978, 2013; note: nearly all actives have a fitted effect of over 55% in size
#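 Luminescent ATP content (CellTiter-Glo) served as the growth readout. Knockout chicken DT40 cells expressing human TDP1 were exposed to compounds without camptothecin for a minimum 48 hr at 37 °C.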
# TDP1 block: qHTS Assay for Inhibitors of Tyrosyl-DNA Phosphodiesterase (TDP1) | Tyrosyl-DNA phosphodiesterase 1 (Homo sapiens), Q9NUW8 | recombinant TDP1, AlphaScreen DNA substrate cleavage | Potency, µM (doses to about 130 µM), without a hit: top-dose activity change, negative = inhibition, hits mostly inhibitors | 0.28% of 350,000 active; note: nearly all actives have a fitted effect of over 40% in size
# Target sequence (Q9NUW8 whole entry, looked up): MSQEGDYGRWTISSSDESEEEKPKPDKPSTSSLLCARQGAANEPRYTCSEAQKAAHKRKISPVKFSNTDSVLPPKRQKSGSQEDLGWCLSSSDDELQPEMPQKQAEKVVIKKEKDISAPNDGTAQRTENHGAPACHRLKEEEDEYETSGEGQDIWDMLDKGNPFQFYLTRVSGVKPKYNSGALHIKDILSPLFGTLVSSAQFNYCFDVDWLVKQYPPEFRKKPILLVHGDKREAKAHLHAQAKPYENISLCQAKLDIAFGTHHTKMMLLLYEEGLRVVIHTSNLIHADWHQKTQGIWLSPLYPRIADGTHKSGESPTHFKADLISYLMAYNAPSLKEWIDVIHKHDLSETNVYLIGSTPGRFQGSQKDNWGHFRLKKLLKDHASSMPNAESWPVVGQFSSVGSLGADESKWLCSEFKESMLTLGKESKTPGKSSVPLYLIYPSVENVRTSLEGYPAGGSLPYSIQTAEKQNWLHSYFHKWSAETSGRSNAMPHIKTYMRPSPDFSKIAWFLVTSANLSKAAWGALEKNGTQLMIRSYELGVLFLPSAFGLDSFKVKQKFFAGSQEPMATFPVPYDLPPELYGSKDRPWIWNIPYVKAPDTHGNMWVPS
#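 Steps: enzyme plus compound, 15 min RT; add biotin/phosphotyrosine-FITC oligonucleotide (15 nM final), react 5 min; add donor/acceptor beads (10 ug/ml final), 10 min; read AlphaScreen. Tdp1 at 1 nM final.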
# KAT2A inh: qHTS Assay for Inhibitors of GCN5L2 | Histone acetyltransferase KAT2A (Homo sapiens), Q92830 | Potency, µM (titrated, usually from 58.9 µM), for the others: at the top dose activity change, negative = inhibition, most hits filed as inhibitors | 0.21% of 390,000 active | GCN5L2 HAT assay, ThioGlo1 CoA-SH fluorescence | AID 504327, 2011
#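 Fluorescence readout, Ex340nm/Em540nm: ThioGlo1 (50uM final) reacts with free CoA thiol released as 20nM GCN5L2 acetylates H3(1-25) peptide (75uM) using acetyl-CoA (70uM). Compound and enzyme sat 15 min beforehand; 20 min room-temperature reaction.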
# TDP1 cell CPT: qHTS for Inhibitors of human tyrosyl-DNA phosphodiesterase 1 (TDP1): qHTS in cells in presence of CPT; chicken DT40 Tdp1-/-;hTDP1 cells + 20 nM CPT, ATP luminescence, 48 h; Potency, µM (titrated, usually from 46.2 µM), inactives show at the top dose activity change, negative = growth inhibition, usual class: inhibitors; 12% of 420,000 active; note: nearly all actives have a fitted effect of over 55% in size
#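 Cell growth measured by CellTiter-Glo luminescence after a minimum 48 h, 37 C compound exposure with 20 nM CPT in Tdp1-knockout DT40 cells stably expressing hTDP1, seeded 400/well; qHTS titration format.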
# VDR inhibitor: Inhibitors of the vitamin D receptor (VDR): qHTS | 0.93% of 400,000 active | VDR-SRC2-3 peptide fluorescence polarization, 2 h | Potency, µM, for inactives: max response, negative = inhibition, hits mostly inhibitors | Vitamin D3 receptor (Homo sapiens), P11473
#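 Measured by FP: displacement of SRC2-3 coactivator peptide from VDR by library compounds, following a two-hour ambient incubation.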
# PLK1 PBD block: qHTS for Inhibitors of PLK1-PDB (polo-like kinase 1 - polo-box domain): Primary Screen; Plk1 PBD binding of FITC phosphopeptide, fluorescence polarization; Serine/threonine-protein kinase PLK1 (Homo sapiens), P53350; 2.8% of 360,000 active; Potency, µM, without a hit: max response, negative = inhibition, usual class: inhibitors; AID 720504, 2013; note: series mostly up to about 57 µM; nearly all actives have a fitted effect of over 65% in size
# Active calls of the source: *; u = inconclusive; x = not tested or not shown; [ ] = dose if it differs, or a comment. Most compounds without a hit are left out; they make up all but 18% or so of the library. Calls come from the whole dose curve; as a rule, active = well fitted curve in the direction sought with a large enough effect; inconclusive = small, poorly fitted or top-dose-only effect, or another doubt; inactive = no such curve, though single readings can be large; an effect the other way counts as inactive or inconclusive. % is set by controls: 0 for no effect and ±100 for the full control effect; potency is the fitted concentration of half-maximal effect.
SMILES,TDP1 cell noCPT,TDP1 block,KAT2A inh,TDP1 cell CPT,VDR inhibitor,PLK1 PBD block
COc1ccc(-c2coc3c(C(=O)NCC4CC4)cccc23)c(C)c1,25.9µM*,x,x,6.51µM*,x,-5.1%
O=C(NCc1ccccc1)C(c1ccccc1)N(Cc1ccc2c(c1)OCO2)C(=O)Cc1cccs1 (configuration not stated),23.1µM*,5.2%,-6.5%,u,7.9%,-5.1%
Cc1ccc(C)c(NC(=O)CN2C(=O)c3cccnc3Oc3ccc(C)cc32)c1,u,-2.5%,-11.3%,u,-6.9%,x
CCCC(=O)Oc1ccccc1C1SCc2cc(C)c(C)cc2CS1,25.9µM*,3.1%,-1.8%,18.4µM*,-8.3%,-0.2%
CSc1sc(C(=O)N(C)C)c2c1S(=O)(=O)N(C)c1ccccc1-2,-18.6%,5.5%,-1.5%,1.8%,13.1%,1.1%
Cc1sc2nc(CN3CCCC3)nc(N3CCN(C(=O)c4ccco4)CC3)c2c1C,-24.4%,5.4%,-8.6%,4.3%,8.4%,-6.9%
CCCCNc1ncnc2oc(-c3ccco3)c(-c3ccco3)c12,6.31µM*,9.2%,x,6.31µM*,u,x
C=CCOC(=O)C(C#N)c1nc2ccccc2nc1N1CCN(Cc2ccccc2)CC1 (configuration not stated),23.1µM*,7.3%,-6.6%,u,u,-8.0%
CCOc1ccc(CNC(=O)c2ccc3c(c2)c(C)c(C)n3Cc2ccc(Cl)cc2)cc1,u,5.3%,-5.6%,u,1.7%,x
COC(=O)[C@H](C)NC(=O)Nc1ccc(Oc2ccccc2)cc1,6.31µM*,5.3%,-2.2%,u,-7.8%,0.7%
CN(C(=O)c1nn(C)c2c1CS(=O)(=O)c1ccccc1-2)c1cccc(Cl)c1,u,2.9%,-1.8%,-11.1%,-9.7%,-8.5%
Cc1ccc(C2=NC(C)(C)N=C2SCC(=O)Nc2ccc(Cl)cc2)cc1,u,1.8%,-5.8%,20.6µM*,1.3%,-23.2%
COc1ccc(OC)c(NC(=O)COC(=O)CCc2ccc(S(=O)(=O)N3CCOCC3)cc2)c1,-1.4%,3.4%,-9.1%,0.7%,-4.6%,7.7%
Cc1cc(C)c(C)c(OCC(O)CN2CCN(c3ccccn3)CC2)c1 (configuration not stated),-20.8%,4.7%,-4.9%,u,9.8%,-1.4%
FC(F)(F)c1cccc(Nc2nc(N3CCOCC3)nc(N3CCOCC3)n2)c1,u,4.0%,-12.7%,13µM*,7.7%,3.5%
O=C(Nc1cc([N+](=O)[O-])ccc1Cl)C1CC1,11.6%,4.5%,2.5%,9.2%,-8.7%,1.1%
O=C(O)c1cc(N(Cc2ccccc2O)Cc2cc(O)ccc2O)ccc1O,20.6µM*,u,u,u,50.1µM*,x
Cc1ccccc1-c1ccc2ncnc(-n3ccnc3)c2c1,20.6µM*,x,-13.7%,20.6µM*,14.1µM*,x
CCCCCCCC/C=C\CCCCCCCC(=O)N(CCO)CCO,x,5.4%,x,x,x,x
N#C/C(=C\c1ccccc1[N+](=O)[O-])C(=O)NC1CCCCC1,14.6µM*,5.9%,-7.8%,u,u,-14.8%
Brc1ccc(OCCCOc2cccc3cccnc23)cc1,-23.2%,x,-7.4%,-0.7%,15.1%,-12.0%
